These results are taken from publication PMC12820563, “FoxP3 forms a head-to-head dimer in vivo and stabilizes its multimerization on adjacent microsatellites”.

In all, about 16,000 sequences were measured (“rpm ratio (pull-down/input)”: median about 0.94, highest 2% from about 1.7 on). The sample holds the highest values, similar sequences and a random draw of the others, so the mix is not that of the screen.

For the assay, the target named is T1, MBP-FoxP1dN (Mus musculus, UniProt P58462 326-579).
T1 sequence: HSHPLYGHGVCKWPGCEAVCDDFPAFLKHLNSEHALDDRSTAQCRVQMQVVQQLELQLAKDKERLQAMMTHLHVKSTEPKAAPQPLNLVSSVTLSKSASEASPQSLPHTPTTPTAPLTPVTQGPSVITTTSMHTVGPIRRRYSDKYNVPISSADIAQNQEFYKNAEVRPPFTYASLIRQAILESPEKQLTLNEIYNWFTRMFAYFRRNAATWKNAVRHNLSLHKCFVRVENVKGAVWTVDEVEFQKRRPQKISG
Put plainly: PD-seq (MBP pull-down with sequencing); 20 mM Tris-HCl pH 7.5, 100 mM NaCl, 1.5 mM MgCl2, 0.4 uM protein, 0.1 uM dsDNA library, 30 min, room temperature, amylose pull-down; high values mean tight binding. The note with it: protein: recombinant; tags: His6-MBP; chain copies: 2; dsDNA, one strand shown. The method in brief:
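His6-MBP-tagged mouse FoxP3 or FoxP1 fragment lacking the N-terminus, expressed in E. coli, was mixed at 0.4 µM with 0.1 µM Klenow-filled double-stranded degenerate DNA library. Incubation was 30 min at room temperature in Tris pH 7.5 buffer with NaCl and MgCl2. Complexes were caught on amylose resin and washed three times; DNA was released with proteinase K, PCR-barcoded and Illumina-sequenced. Binding is reads-per-million enrichment, pull-down over input, with replicates pooled.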
“GATGATTGTTCTCCCAGCTGATGAATTACATTTATCGAGTAAACAAATTTTCCTAATCTTTCTGTTCAAGCGCCATCTAC”: the binding signal is 1.52 RPM ratio (pull-down/input). For “GATGATTGTTCTCCCAGCTGATGAATTATTTCCTTCGAGTAAACAAATTTTCCTAATCTTTCTGTTCAAGCGCCATCTAC” the value was 1.04 RPM ratio (pull-down/input). In the case of “GATGATTGTTCTCCCAGCTGATGAATTAAAAAAATCGAGTAAACAAATTTTCCTAATCTTTCTGTTCAAGCGCCATCTAC”, the binding signal is 1.04 RPM ratio (pull-down/input). Then “GATGATTGTTCTCCCAGCTGATGAATTTGTGTTTTCGAGTAAACAAATTTTCCTAATCTTTCTGTTCAAGCGCCATCTAC”, with 2.61 RPM ratio (pull-down/input); and “GATGATTGTTCTCCCAGCTGATGAATTACCGTGGTCGAGTAAACAAATTTTCCTAATCTTTCTGTTCAAGCGCCATCTAC”, with 0.89 RPM ratio (pull-down/input); and “GATGATTGTTCTCCCAGCTGATGAATTTGTATTCTCGAGTAAACAAATTTTCCTAATCTTTCTGTTCAAGCGCCATCTAC”, with 1.44 RPM ratio (pull-down/input). For “GATGATTGTTCTCCCAGCTGATGAATTTTACACATCGAGTAAACAAATTTTCCTAATCTTTCTGTTCAAGCGCCATCTAC” the value was 1.11 RPM ratio (pull-down/input).

As to “GATGATTGTTCTCCCAGCTGATGAATTGTTTAGTTCGAGTAAACAAATTTTCCTAATCTTTCTGTTCAAGCGCCATCTAC”, the binding signal is 1.94 RPM ratio (pull-down/input). For “GATGATTGTTCTCCCAGCTGATGAATTTTATCTGTCGAGTAAACAAATTTTCCTAATCTTTCTGTTCAAGCGCCATCTAC” the value was 0.918 RPM ratio (pull-down/input); for “GATGATTGTTCTCCCAGCTGATGAATTGACATCCTCGAGTAAACAAATTTTCCTAATCTTTCTGTTCAAGCGCCATCTAC”, 1.19 RPM ratio (pull-down/input). Then “GATGATTGTTCTCCCAGCTGATGAATTTTACTAATCGAGTAAACAAATTTTCCTAATCTTTCTGTTCAAGCGCCATCTAC”, with 1.14 RPM ratio (pull-down/input); and “GATGATTGTTCTCCCAGCTGATGAATTCCTTTATTCGAGTAAACAAATTTTCCTAATCTTTCTGTTCAAGCGCCATCTAC”, with 0.944 RPM ratio (pull-down/input).

“GATGATTGTTCTCCCAGCTGATGAATTTTGTACATCGAGTAAACAAATTTTCCTAATCTTTCTGTTCAAGCGCCATCTAC”: the binding signal was 1.22 RPM ratio (pull-down/input). For “GATGATTGTTCTCCCAGCTGATGAATTTTTTGATTCGAGTAAACAAATTTTCCTAATCTTTCTGTTCAAGCGCCATCTAC” the value was 1.02 RPM ratio (pull-down/input).

With “GATGATTGTTCTCCCAGCTGATGAATTGCTCGAGTCGAGTAAACAAATTTTCCTAATCTTTCTGTTCAAGCGCCATCTAC”, the binding signal was 0.899 RPM ratio (pull-down/input). For “GATGATTGTTCTCCCAGCTGATGAATTAAAGAGTTCGAGTAAACAAATTTTCCTAATCTTTCTGTTCAAGCGCCATCTAC” the value was 0.941 RPM ratio (pull-down/input); for “GATGATTGTTCTCCCAGCTGATGAATTAGAAGCTTCGAGTAAACAAATTTTCCTAATCTTTCTGTTCAAGCGCCATCTAC”, 0.996 RPM ratio (pull-down/input); for “GATGATTGTTCTCCCAGCTGATGAATTGTTGTGCTCGAGTAAACAAATTTTCCTAATCTTTCTGTTCAAGCGCCATCTAC”, 2.06 RPM ratio (pull-down/input). With “GATGATTGTTCTCCCAGCTGATGAATTAGCATAGTCGAGTAAACAAATTTTCCTAATCTTTCTGTTCAAGCGCCATCTAC”, the binding signal was 0.88 RPM ratio (pull-down/input). For “GATGATTGTTCTCCCAGCTGATGAATTCTCTTATTCGAGTAAACAAATTTTCCTAATCTTTCTGTTCAAGCGCCATCTAC” the value was 0.995 RPM ratio (pull-down/input).

With “GATGATTGTTCTCCCAGCTGATGAATTTAGATGATCGAGTAAACAAATTTTCCTAATCTTTCTGTTCAAGCGCCATCTAC”, the binding signal was 1.11 RPM ratio (pull-down/input). Then “GATGATTGTTCTCCCAGCTGATGAATTGAGTCAATCGAGTAAACAAATTTTCCTAATCTTTCTGTTCAAGCGCCATCTAC”, with 1.01 RPM ratio (pull-down/input); and “GATGATTGTTCTCCCAGCTGATGAATTTTGTTGGTCGAGTAAACAAATTTTCCTAATCTTTCTGTTCAAGCGCCATCTAC”, with 2.26 RPM ratio (pull-down/input).

Take “GATGATTGTTCTCCCAGCTGATGAATTTAACGCCTCGAGTAAACAAATTTTCCTAATCTTTCTGTTCAAGCGCCATCTAC”: the binding signal was 0.91 RPM ratio (pull-down/input). Then “GATGATTGTTCTCCCAGCTGATGAATTCCCTTTCTCGAGTAAACAAATTTTCCTAATCTTTCTGTTCAAGCGCCATCTAC”, with 0.783 RPM ratio (pull-down/input). Consider “GATGATTGTTCTCCCAGCTGATGAATTGTTTTTATCGAGTAAACAAATTTTCCTAATCTTTCTGTTCAAGCGCCATCTAC”, for which the binding signal is 2.19 RPM ratio (pull-down/input). For “GATGATTGTTCTCCCAGCTGATGAATTTGCTTTATCGAGTAAACAAATTTTCCTAATCTTTCTGTTCAAGCGCCATCTAC” the value was 1.1 RPM ratio (pull-down/input); for “GATGATTGTTCTCCCAGCTGATGAATTAAGCGCATCGAGTAAACAAATTTTCCTAATCTTTCTGTTCAAGCGCCATCTAC”, 1.27 RPM ratio (pull-down/input).

Take “GATGATTGTTCTCCCAGCTGATGAATTGAGAGTCTCGAGTAAACAAATTTTCCTAATCTTTCTGTTCAAGCGCCATCTAC”: the binding signal was 0.741 RPM ratio (pull-down/input).

Turning to “GATGATTGTTCTCCCAGCTGATGAATTCGCTTGCTCGAGTAAACAAATTTTCCTAATCTTTCTGTTCAAGCGCCATCTAC”, the binding signal is 0.817 RPM ratio (pull-down/input). Then “GATGATTGTTCTCCCAGCTGATGAATTGCATTGTTCGAGTAAACAAATTTTCCTAATCTTTCTGTTCAAGCGCCATCTAC”, with 1.43 RPM ratio (pull-down/input).
